From PubChem BioAssay
Where “and” joins values, the source holds several entries; their conditions need not be identical. Equal values may be shown once. Calls of active or inactive are those of the source.

Legend:
[1] = system: PRMT1 (protein arginine N-methyltransferase 1); assay: PRMT1 binders on small-molecule microarrays, primary screen, biochemical, small-molecule microarray, 635 nm fluorescence (AID 1088); conditions: small-molecule microarray binding, higher = more signal;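 also: binding of Prmt1 protein to compounds spotted on small-molecule microarray slides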
[2] = yeast growth modulation, basal conditions, primary screen, YJM789 clinical isolate, OD600, 24 h (AID 1089);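 also: growth of clinical yeast isolate S. cerevisiae YJM 789 seeded 1000 cells per well; test concentration not given here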; conditions: S. cerevisiae YJM789 growth, higher = more signal, called active from +8 up or from −8 down
[3] = fission yeast growth modulation, primary screen, strain 972, OD600, 24 h, no modulator (AID 1090);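 also: basal condition with compound alone and no growth modifier present; test concentration not given here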; conditions: S. pombe 972 growth, higher = more signal, called active from +8 up or from −8 down
[4] = S. cerevisiae growth modulation with rapamycin, primary screen, strain BY4716, OD600, 96 h (AID 1091); conditions: higher = more signal, called active from +8 up or from −8 down; also: test concentration not given here
[5] = target: Torsin-1A-interacting protein 2 (Homo sapiens) (UniProt Q8NFQ8); assay: LULL1 binders on small-molecule microarray, primary screen, cell lysate, human LULL1 lysate, 635/667 nm fluorescence (AID 1092); conditions: hLULL1 lysate binding, 635 nm fluorescence, higher = more signal;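 also: probe is lysate of COS7 cells overexpressing human LULL1; score merges per-feature 667 nm fluorescence with signal-to-noise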
Sequence of Torsin-1A-interacting protein 2 (Homo sapiens) (Q8NFQ8 whole entry, looked up): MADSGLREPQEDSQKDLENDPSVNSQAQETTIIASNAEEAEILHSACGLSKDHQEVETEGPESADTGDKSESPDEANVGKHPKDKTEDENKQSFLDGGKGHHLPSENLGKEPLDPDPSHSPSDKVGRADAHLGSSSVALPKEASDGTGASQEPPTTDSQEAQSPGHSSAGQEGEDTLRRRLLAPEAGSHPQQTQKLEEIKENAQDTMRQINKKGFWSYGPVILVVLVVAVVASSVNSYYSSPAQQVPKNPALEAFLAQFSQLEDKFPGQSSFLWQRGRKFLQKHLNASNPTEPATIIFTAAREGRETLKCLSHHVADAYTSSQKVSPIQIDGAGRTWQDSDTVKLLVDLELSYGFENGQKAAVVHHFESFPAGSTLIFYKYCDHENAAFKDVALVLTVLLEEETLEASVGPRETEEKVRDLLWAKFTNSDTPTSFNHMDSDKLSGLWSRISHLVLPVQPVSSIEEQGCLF

[6] = E. coli growth modulation, two-sided OD650, primary screen, E. coli filamentation project, strain DRC41, 24 h (AID 1093); conditions: OD650, 24 h, higher = more signal, called active from +8 up or from −8 down;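 also: MC1000 strain lacking acrAB efflux and sulA so SOS filamentation is blocked; test concentration not given here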
[7] = small-molecule microarray binders of probe aLefty2, primary screen, biochemical, biotinylated probe, 635/667 nm fluorescence (AID 1094); conditions: higher = more signal;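 also: score merges spot fluorescence near 667 nm with spot signal-to-noise ratio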
[8] = system: Noggin (protein binding on small-molecule microarray); assay: Noggin binders on small-molecule microarray, primary screen, biochemical, 635/667 nm fluorescence (AID 1095); conditions: 635 nm fluorescence, higher = more signal;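 also: score merges 667 nm feature fluorescence with signal to noise over triplicate slides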
[9] = target: Neurogenic locus notch homolog protein 3 (Homo sapiens) (UniProt Q9UM47); assay: NOTCH3 binders on small-molecule microarray, primary screen, biochemical, 635/667 nm fluorescence (AID 1096); conditions: NOTCH3 binding, 635 nm fluorescence, higher = more signal
Sequence of Neurogenic locus notch homolog protein 3 (Homo sapiens) (Q9UM47 whole entry, looked up): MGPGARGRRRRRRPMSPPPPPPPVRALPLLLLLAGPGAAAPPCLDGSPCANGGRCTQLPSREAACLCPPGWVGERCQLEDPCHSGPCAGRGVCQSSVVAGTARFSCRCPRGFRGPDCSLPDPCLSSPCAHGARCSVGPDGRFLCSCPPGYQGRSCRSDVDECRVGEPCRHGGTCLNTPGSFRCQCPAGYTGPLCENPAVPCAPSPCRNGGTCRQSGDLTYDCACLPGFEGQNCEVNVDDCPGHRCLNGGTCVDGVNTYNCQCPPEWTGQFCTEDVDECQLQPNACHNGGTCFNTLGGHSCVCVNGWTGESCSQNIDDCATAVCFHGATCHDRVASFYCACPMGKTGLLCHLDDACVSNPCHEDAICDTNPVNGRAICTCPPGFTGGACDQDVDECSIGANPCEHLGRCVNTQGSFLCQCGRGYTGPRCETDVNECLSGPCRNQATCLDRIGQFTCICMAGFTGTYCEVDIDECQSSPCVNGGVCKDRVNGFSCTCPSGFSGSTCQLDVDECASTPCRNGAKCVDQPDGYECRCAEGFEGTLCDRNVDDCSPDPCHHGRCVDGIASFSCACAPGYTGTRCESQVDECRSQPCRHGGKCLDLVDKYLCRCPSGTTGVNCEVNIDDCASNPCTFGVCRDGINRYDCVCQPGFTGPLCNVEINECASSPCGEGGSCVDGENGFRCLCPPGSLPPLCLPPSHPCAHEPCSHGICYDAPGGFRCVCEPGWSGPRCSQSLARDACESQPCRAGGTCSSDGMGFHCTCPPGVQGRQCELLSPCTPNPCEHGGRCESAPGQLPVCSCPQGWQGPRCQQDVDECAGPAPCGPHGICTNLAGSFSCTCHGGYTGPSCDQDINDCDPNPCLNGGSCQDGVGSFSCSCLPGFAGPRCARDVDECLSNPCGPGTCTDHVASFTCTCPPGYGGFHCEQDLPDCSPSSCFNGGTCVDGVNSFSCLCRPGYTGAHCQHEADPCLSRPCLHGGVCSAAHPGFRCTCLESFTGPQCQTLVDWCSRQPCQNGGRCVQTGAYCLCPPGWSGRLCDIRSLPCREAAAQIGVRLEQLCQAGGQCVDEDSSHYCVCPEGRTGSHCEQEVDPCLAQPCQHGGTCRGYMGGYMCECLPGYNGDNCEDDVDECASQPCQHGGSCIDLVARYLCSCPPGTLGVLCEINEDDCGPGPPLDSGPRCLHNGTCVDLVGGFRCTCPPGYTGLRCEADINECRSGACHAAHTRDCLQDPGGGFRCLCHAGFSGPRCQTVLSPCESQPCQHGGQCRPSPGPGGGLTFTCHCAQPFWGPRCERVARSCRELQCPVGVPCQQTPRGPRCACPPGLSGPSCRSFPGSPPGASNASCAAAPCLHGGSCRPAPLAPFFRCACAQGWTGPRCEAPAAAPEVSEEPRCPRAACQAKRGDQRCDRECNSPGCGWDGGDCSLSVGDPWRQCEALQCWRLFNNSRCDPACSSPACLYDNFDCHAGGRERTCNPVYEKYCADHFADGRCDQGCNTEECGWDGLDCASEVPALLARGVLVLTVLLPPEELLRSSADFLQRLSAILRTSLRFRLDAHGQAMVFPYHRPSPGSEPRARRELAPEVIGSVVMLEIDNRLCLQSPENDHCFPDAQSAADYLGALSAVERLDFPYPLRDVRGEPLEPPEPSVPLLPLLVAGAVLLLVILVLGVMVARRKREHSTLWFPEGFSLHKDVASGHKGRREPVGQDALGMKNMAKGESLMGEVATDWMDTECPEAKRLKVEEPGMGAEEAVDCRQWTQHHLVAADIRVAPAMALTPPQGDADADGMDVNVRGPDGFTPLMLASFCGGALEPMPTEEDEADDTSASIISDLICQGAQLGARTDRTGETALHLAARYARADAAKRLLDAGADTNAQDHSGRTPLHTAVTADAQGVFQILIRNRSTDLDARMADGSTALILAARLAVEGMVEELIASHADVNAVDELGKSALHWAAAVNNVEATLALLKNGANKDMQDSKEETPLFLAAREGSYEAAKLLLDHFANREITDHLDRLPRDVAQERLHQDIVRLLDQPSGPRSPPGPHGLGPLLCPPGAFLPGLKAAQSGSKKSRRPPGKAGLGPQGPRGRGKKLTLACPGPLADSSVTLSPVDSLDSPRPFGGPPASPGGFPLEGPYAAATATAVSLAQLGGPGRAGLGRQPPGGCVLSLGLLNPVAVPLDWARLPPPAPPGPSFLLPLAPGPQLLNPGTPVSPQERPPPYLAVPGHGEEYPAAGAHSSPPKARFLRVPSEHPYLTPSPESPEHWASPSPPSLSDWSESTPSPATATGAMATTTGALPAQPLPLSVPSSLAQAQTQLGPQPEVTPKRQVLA

[10] = small-molecule microarray binders of probe aEGFR, primary screen, biochemical, biotinylated probe, 635/667 nm fluorescence (AID 1097); conditions: higher = more signal;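 also: probe is a biotinylated anti-EGFR antibody binding compounds printed on slides; score combines fluorescence near 667 nm and signal to noise of each spot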
[11] = system: Plasmodium falciparum Sir2 (PF13_0152, Sir2A); assay: pfSir2 binders on small-molecule microarrays, primary screen, biochemical, small-molecule microarray, 635 nm fluorescence (AID 1098); conditions: small-molecule microarray binding, fluorescence 635 nm; higher = more signal;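 also: score merges spot fluorescence intensity with its signal-to-noise ratio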
[12] = small-molecule microarray binders of probe aDKK1, primary screen, biochemical, biotinylated probe, 635/667 nm fluorescence (AID 1099); conditions: higher = more signal;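 also: score merges 667nm spot fluorescence with signal to noise across triplicate slides; reference of the scale not given here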
[13] = small-molecule microarray binders of probe aCHRDL2, primary screen, biochemical, biotinylated probe, 635/667 nm fluorescence (AID 1100); conditions: higher = more signal
[14] = splicing luciferase reporter signal modulators, primary screen, spliceosome inhibition project, cell-based, HEK293, splice +/- reporter (AID 1101); conditions: luminescence, 24 h, higher = more signal, called active from +8 up or from −8 down;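 also: HEK293 cells carrying a splicing-competent luciferase reporter gene; test concentration not given here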
[15] = target: Fibroblast growth factor 10 (Homo sapiens) (UniProt O15520); assay: FGF10 binders on small-molecule microarrays, primary screen, biochemical, small-molecule microarray, 635 nm fluorescence (AID 1102); conditions: FGF10 binding, fluorescence 635 nm, higher = more signal
Sequence of Fibroblast growth factor 10 (Homo sapiens) (O15520 whole entry, looked up): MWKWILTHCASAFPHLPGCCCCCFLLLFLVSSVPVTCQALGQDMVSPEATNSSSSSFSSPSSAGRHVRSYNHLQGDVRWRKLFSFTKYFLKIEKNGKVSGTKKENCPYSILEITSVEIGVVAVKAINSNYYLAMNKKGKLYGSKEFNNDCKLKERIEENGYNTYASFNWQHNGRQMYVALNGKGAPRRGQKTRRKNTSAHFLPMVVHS

[16] = system: glycogen synthase kinase-3 (GSK3A per assay name; protocol says GSK3B); assay: GSK3 binders on small-molecule microarrays, primary screen, biochemical, small-molecule microarray, 635 nm fluorescence, GSK3A (AID 1103); conditions: small-molecule microarray binding, fluorescence 635 nm; higher = more signal; also: the record names both GSK3A and GSK3B
[17] = target: Epidermal growth factor receptor (Homo sapiens) (UniProt P00533); assay: EGFR binders on small-molecule microarrays, primary screen, biochemical, small-molecule microarray, 635 nm fluorescence (AID 1104); conditions: EGFR binding, higher = more signal;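 also: score merges 667 nm emission intensity with spot signal to noise over triplicate slides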
Sequence of Epidermal growth factor receptor (Homo sapiens) (P00533 whole entry, looked up): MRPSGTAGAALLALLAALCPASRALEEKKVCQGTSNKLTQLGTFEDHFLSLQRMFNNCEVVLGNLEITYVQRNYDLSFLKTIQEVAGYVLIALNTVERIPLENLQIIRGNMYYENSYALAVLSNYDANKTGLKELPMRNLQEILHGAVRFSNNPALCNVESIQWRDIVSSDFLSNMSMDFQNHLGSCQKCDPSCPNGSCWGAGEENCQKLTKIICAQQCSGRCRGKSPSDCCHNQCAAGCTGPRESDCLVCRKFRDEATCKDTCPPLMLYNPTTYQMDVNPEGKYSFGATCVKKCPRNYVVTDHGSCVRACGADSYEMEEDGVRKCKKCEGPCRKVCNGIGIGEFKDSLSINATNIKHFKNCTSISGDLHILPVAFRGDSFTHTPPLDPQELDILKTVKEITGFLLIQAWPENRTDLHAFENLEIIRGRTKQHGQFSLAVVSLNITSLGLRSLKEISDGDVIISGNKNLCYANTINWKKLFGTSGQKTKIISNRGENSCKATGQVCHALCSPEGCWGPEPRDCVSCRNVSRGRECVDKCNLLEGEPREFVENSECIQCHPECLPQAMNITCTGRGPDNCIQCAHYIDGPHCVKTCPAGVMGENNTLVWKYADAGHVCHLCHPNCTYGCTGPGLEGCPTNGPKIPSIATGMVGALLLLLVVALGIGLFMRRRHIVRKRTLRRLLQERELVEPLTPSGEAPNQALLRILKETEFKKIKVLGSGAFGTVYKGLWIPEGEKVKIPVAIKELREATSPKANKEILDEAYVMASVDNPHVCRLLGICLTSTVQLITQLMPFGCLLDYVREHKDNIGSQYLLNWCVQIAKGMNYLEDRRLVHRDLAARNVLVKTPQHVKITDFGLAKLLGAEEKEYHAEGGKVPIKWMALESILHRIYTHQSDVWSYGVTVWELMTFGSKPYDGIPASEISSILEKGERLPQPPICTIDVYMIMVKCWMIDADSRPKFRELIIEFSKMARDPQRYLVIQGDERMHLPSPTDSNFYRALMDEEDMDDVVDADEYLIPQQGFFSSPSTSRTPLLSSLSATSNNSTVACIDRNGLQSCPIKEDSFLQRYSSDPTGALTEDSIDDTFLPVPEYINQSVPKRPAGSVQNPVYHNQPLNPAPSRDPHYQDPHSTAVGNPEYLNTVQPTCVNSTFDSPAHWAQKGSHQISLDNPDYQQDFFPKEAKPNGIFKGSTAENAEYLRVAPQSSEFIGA

[18] = target: Follistatin-related protein 3 (Homo sapiens) (UniProt O95633); assay: FSTL3 binders on small-molecule microarrays, primary screen, biochemical, small-molecule microarray, 635 nm fluorescence (AID 1105); conditions: FSTL3 binding, higher = more signal;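 also: score merges emission near 667 nm and signal to noise per printed spot across three slides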
Sequence of Follistatin-related protein 3 (Homo sapiens) (O95633 whole entry, looked up): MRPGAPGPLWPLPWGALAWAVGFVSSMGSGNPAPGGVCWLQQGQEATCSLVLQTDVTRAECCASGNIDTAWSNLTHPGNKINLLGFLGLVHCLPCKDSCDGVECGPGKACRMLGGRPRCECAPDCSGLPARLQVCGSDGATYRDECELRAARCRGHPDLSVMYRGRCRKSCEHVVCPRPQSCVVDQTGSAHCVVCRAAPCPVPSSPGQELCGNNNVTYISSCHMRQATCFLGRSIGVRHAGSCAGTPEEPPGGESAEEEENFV

[19] = target: Dickkopf-related protein 1 (Homo sapiens) (UniProt O94907); assay: DKK1 binders on small-molecule microarrays, primary screen, biochemical, small-molecule microarray, 635 nm fluorescence scan (AID 1106); conditions: DKK1 binding, higher = more signal;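 also: score merges emission near 667 nm with signal to noise over three replicate slides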
Sequence of Dickkopf-related protein 1 (Homo sapiens) (O94907 whole entry, looked up): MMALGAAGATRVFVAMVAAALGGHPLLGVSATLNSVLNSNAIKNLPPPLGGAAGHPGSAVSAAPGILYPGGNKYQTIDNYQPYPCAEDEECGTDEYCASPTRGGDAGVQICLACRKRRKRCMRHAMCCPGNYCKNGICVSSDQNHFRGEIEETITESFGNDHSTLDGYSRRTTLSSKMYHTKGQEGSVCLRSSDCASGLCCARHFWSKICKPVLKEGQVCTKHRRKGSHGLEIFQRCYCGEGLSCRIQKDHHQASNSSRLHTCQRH

[20] = system: Inhibin beta A chain (activin A); assay: INHBA (activin A) binders on microarrays, primary screen, biochemical, small-molecule microarray, 635 nm fluorescence scan (AID 1107); conditions: small-molecule microarray binding, higher = more signal;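 also: mouse activin A protein probed at 4.33 µg/mL on printed slides; score merges bound-protein fluorescence near 667 nm with spot signal-to-noise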

| SMILES | composite z-score [1] | z-score [2] | z-score [3] | z-score [4] | composite z-score [5] | z-score [6] | composite z-score [7] | composite z-score [8] | composite z-score [9] | composite z-score [10] | composite z-score [11] | composite z-score [12] | composite z-score [13] | z-score [14] | composite z-score [15] | composite z-score [16] | composite z-score [17] | composite z-score [18] | composite z-score [19] | composite z-score [20] |
| --- | --- | --- | --- | --- | --- | --- | --- | --- | --- | --- | --- | --- | --- | --- | --- | --- | --- | --- | --- | --- |
| C=CCN(C(=O)C1N(CCOCCO)C(=O)C2C(C(=O)O)C3C=CC21O3)C(C)(C)C (stereo not given) | -1.26 and -0.124 | -0.419 (inactive) and -0.683 (inactive) | -0.378 (inactive) and -0.505 (inactive) | -0.357 (inactive) and -0.658 (inactive) | -1.29 and -1.44 | 0.389 (inactive) and 0.267 (inactive) | -0.251 and -0.197 | -2.02 and -1.83 | -1.49 and -0.757 | -0.323 and -0.241 | 1.73 and -1.59 | -0.128 and -0.31 | 0.867 and 0.619 | -0.235 (inactive) and 0.32 (inactive) | -1.8 and -1.24 | -1.76 and -0.852 | -2.23 and -1.56 | -2.47 and -1.69 | -2.47 and -1.32 | -1.84 and -3.28 |
| CCOC(=O)CCN1C(=O)[C@H]2[C@H]3[C@H](O)[C@H](O)CC(=NNC(=O)OCC)[C@@H]3CC[C@H]2C1=O | 0.763 | -0.373 (inactive) | -0.769 (inactive) | -0.491 (inactive) | 0.45 | 0.441 (inactive) | 0.0634 | 0.531 | 0.316 | 0.095 | 0.238 | -0.0567 | -0.0213 | 0.519 (inactive) | 0.283 | 0.0666 | 0.209 | 0.0654 | -0.0149 | -0.772 |
| COC(=O)[C@@]1(Cc2ccccc2)[C@H]2c3cc(C(=O)N(C)C)n(Cc4ccc(C)c(F)c4F)c3C[C@H]2CN1C(=O)c1ccccc1 | -0.325 and 1.23 | -0.542 (inactive) and -0.0959 (inactive) | -0.991 (inactive) and 1.01 (inactive) | -0.447 (inactive) and 1.48 (inactive) | 3.44 and 3.67 | -0.359 (inactive) and -0.543 (inactive) | 0.378 and 0.513 | -0.566 and 0.645 | 0.636 and 1.06 | 0.168 and 0.646 | 1.07 and 0.37 | 1.39 and 0.861 | 1.31 and 1.05 | -2.38 (inactive) and -2.61 (inactive) | 0.365 and 1.01 | 0.22 and 1.32 | -0.542 and 0.652 | -0.0958 and 1.42 | -1.07 and 0.472 | 0.885 and 1.09 |
| C[C@@H]1CC[C@H]2C(=O)NC[C@@H](O)CN2[C@H]1c1ccc(Br)cc1 | -0.0838 and -0.473 | -0.77 (inactive) and 0.443 (inactive) | -0.0565 (inactive) and -0.0682 (inactive) | -0.451 (inactive) and 0.389 (inactive) | 0.759 and -0.129 | 0.0565 (inactive) and 0.377 (inactive) | -0.136 and -0.253 | 0.561 and -0.0536 | -0.0857 and -0.344 | -0.171 and -0.0356 | 0.102 and 0.107 | -0.214 and -0.138 | -0.0441 and -0.0598 | 0.338 (inactive) and 0.0732 (inactive) | -0.0319 and -0.141 | -0.645 and -0.288 | -0.251 and -0.159 | -0.348 and -0.394 | -0.219 and -0.179 | 0.747 and 0.211 |
